# Results reported in PubChem BioAssay (NCI).
# Compounds without any hit were thinned out: in the full panel of roughly 79,000, 15% have a hit. Unmarked numbers belong to inactive results. Activity calls are given as the source filed them. Rule as the data show it: active = growth inhibition above about 70%; inactive = the rest.
# Tests used:
# [1] = NCI Yeast Anticancer Drug Screen. Data for the rad50 strain (AID 155);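 also: 0% = growth of vehicle-only cultures of the same strain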; settings: S. cerevisiae rad50 strain growth inhibition; at 50.0 µM; hits give high values
# In short: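 Compounds were tested on a yeast strain with an engineered DNA damage repair alteration; the reported value is growth inhibition normalised to vehicle treatment.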
# [2] = NCI Yeast Anticancer Drug Screen. Data for the mec2-1 strain (AID 157); settings: S. cerevisiae mec2-1 strain, at 50.0 µM, hits give high values
# In short: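 Strain: mec2-1 (DNA repair/cell cycle alteration). Compound exposure, then growth measured; inhibition expressed relative to vehicle.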
# [3] = NCI Yeast Anticancer Drug Screen. Data for the sgs1 mgt1 strain (AID 161);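 also: 0% = growth of cultures given vehicle only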; settings: S. cerevisiae sgs1 mgt1 strain, at 50.0 µM, hits give high values
# In short: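 Read-out: growth inhibition vs vehicle controls. Cells: mutant yeast strain deficient in DNA damage repair.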
# [4] = NCI Yeast Anticancer Drug Screen. Data for the cln2 rad14 strain (AID 165);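 also: 0% = growth equal to vehicle treated cultures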; settings: S. cerevisiae cln2 rad14 strain, at 50.0 µM, hits give high values
# In short: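 Compounds are applied to the cln2 rad14 yeast strain, and growth is then compared with that of vehicle-treated cultures to give inhibition.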
# [5] = NCI Yeast Anticancer Drug Screen. Data for the bub3 strain (AID 167); settings: S. cerevisiae bub3 mutant strain, at 50.0 µM, hits give high values
# In short: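 Growth of a checkpoint-deficient yeast mutant is measured after compound exposure. Values represent inhibition relative to vehicle.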
# [6] = NCI Yeast Anticancer Drug Screen. Data for the mlh1 rad18 strain (AID 175); settings: S. cerevisiae mlh1 rad18 strain growth inhibition; at 50.0 µM; hits give high values
# In short: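 Read-out is yeast growth inhibition, calculated against vehicle-only controls. The compound was applied to a strain engineered with DNA damage repair alterations.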
Compound,growth inhibition [1],growth inhibition [2],growth inhibition [3],growth inhibition [4],growth inhibition [5],growth inhibition [6]
NC(=O)c1ccccc1O,13.5%,5.15%,11.4%,6.2%,0.6%,15.2%
Cc1ccc(N/N=c2\c3nc4ccccc4nc2n(-c2ccccc2C)c(=S)n3-c2ccc(C)cc2)cc1,-19.6%,-14.3%,1.15%,-18.7%,0.8%,-29.5%
CC(C)(C)c1cc2ccc(C(N)=O)cc2c(=O)[nH]1,-23.7%,-29.8%,-1.65%,1.2%,-8.8%,-4.95%
c1ccc2c(-c3nn[nH]n3)nccc2c1,11.6%,-16.2%,-6.5%,-16.9%,-19.9%,-10.9%
COC12CC3C4CCC5CC(O)CCC5(C)C4CCC3(C)C1C(C)C1(CCC(C)CO1)O2 (stereo unspecified),33.6%,8.7%,13.1%,19.8%,1.05%,-0.4%
c1ccc2c(c1)ccc1c3ccccc3ccc21,14.5%,10.9%,13.6%,25.6%,24.4%,17.6%
COc1cc(-c2ccc(NC(=O)N3CC3)c(OC)c2)ccc1NC(=O)N1CC1,8.8%,-2.5%,8.3%,19.4%,-0.4%,10.7%
CC(C)c1cccc(C(C)C)c1NC(=O)/C(Cc1nc2ccc(Cl)cc2[nH]c1=O)=N\NC(=O)C[N+](C)(C)C,17.7%,16.2%,-12.3%,25.7%,26.9%,22.7%
Cc1onc(-c2ccc(-c3noc(C)c3C(=O)O)cc2)c1C(=O)O,-1.9%,-7.75%,-3.25%,-5.4%,-10.4%,11.4%
C/C=N/Nc1ccccc1,24.8%,-1.4%,18.2%,32.9%,31.9%,30%
O=C(N(CCc1ccc(O)cc1)Cc1ccc2c(c1)OCO2)C(F)(F)F,98% (active),96.8% (active),92.4% (active),92.4% (active),97.2% (active),98.6% (active)
Cc1ccc(C(CCl)c2ccc(C)cc2)cc1,-18.1%,-1.45%,-0.35%,-36.5%,-21.5%,-2.95%
O=C(Nc1ccc(Cl)cc1C(F)(F)F)C(=O)Nn1c(=S)[nH]c2ccccc2c1=O,-5.9%,-15.2%,8.5%,-2.7%,-1.1%,18.9%
CCOC(=O)N1N=NC(c2ccccc2)C1(c1ccccc1)N1CCOCC1 (stereo unspecified),38.8%,-14.8%,30.3%,4.05%,10.4%,8.7%
Cc1nc2c(c(-c3ccccc3)n1)Cc1ccccc1O2,-4.05%,-12.4%,7.55%,-10.5%,25.8%,0%
COc1ccc(C(=O)N2CCN(C)CC2)cc1OC,19.1%,-3.95%,-8.3%,13.4%,-1.75%,4.2%
C/C(=N\NC(N)=S)c1ccc(/C(C)=N/NC(N)=S)cc1,-44.6%,-0.25%,0.8%,-13.2%,-1.2%,-19.6%
Cc1ccc(S(=O)(=O)NN=C2CCCCCCCCCCC2)cc1,-8.35%,-21.4%,-7.75%,7.45%,9.05%,-1.8%
CC(=O)N1C(OC(C)C)CC(C)N1c1ccccc1 (stereo unspecified),-7.45%,-15.8%,-38.4%,3.35%,-22.8%,-38.3%
COC1OC(C(COC(=O)c2ccccc2)OC(=O)c2ccccc2)C(OC(=O)c2ccccc2)C1OS(C)(=O)=O (stereo unspecified),5.35%,-2.55%,28.8%,28.4%,-0.1%,11.6%
COc1ccc2c(ccc[n+]2CC(=O)c2ccc(SC)cc2)c1,1.9%,12.3%,20.1%,21.4%,19.6%,0.75%

Compound,growth inhibition [1],growth inhibition [2],growth inhibition [3],growth inhibition [4],growth inhibition [5],growth inhibition [6]
CSc1ccc(NC(=O)COc2ccccc2)cc1,9.75%,19.1%,6.05%,-3.7%,39.3%,21.7%
O=CNC1CCCCC1c1ccc(C2CCCCC2NC=O)cc1 (stereo unspecified),-12.1%,9.1%,-2.35%,-1.55%,6.2%,22.8%
COc1cc(C(NC(N)=O)c2cc3c(cc2O)OCO3)cc(OC)c1O (stereo unspecified),-1.4%,0.45%,-12.2%,-20.9%,12.4%,4.05%
COc1ccc(NC(=O)CCCC(=O)CC(=O)c2ccc(Cl)cc2)c(OC)c1,32.6%,13.2%,-0.95%,-20%,-1.95%,18.1%
Cc1c(F)cc(I)cc1[N+](=O)[O-],-3.7%,-9.1%,-11%,6.9%,1%,-16.6%
COc1ccccc1N=Nc1c(-c2ccccc2)nn(C(=O)CC(=O)Nc2cccc(C)c2)c1-c1ccccc1,29.1%,17.5%,4.9%,5.65%,52.5%,27.3%
CCCCCCCCC(CO)CCCCCC (stereo unspecified),15.9%,-1.05%,31.4%,1.65%,-6.4%,9.15%
O=C(CN1C(=O)c2ccccc2C1=O)OCC(=O)c1ccccc1,18.9%,12.4%,1.5%,0.4%,12.9%,4.4%
CCOC(=O)C1CC1c1c(C)c2cc3[nH]c(cc4nc(cc5nc(cc1[nH]2)C(C)=C5CCC(=O)OC)C(CCC(=O)OC)=C4C)c(C)c3C1CC1C(=O)OCC (stereo unspecified),-7.25%,36.5%,29.5%,-19.4%,-6.15%,39.2%
O=C(Nc1ccc(C(F)(F)F)cc1[N+](=O)[O-])C(=O)Nn1c(=S)[nH]c2ccccc2c1=O,20.3%,11.7%,-4.65%,18.5%,7.9%,23.1%
c1cc(Nc2ccncc2)ccn1,23.6%,-13%,-1.9%,6.2%,0.15%,19.9%
COc1cc([N+](=O)[O-])c(F)cc1F,-0.05%,0.85%,-0.05%,-20.1%,9.35%,-3.1%
OC(c1ccccc1)C1CC2C=CC1C2 (stereo unspecified),10.4%,3.9%,3.75%,3.05%,-2.05%,2.6%
CSCCC(N)C(=O)NCCNc1ccc(NCCNC(=O)C(N)CCSC)c2c1C(=O)c1ccccc1C2=O (stereo unspecified),-8.05%,-0.9%,-29%,-0.5%,-30.4%,-44.4%
O=C1c2ccccc2CC12Cc1cc3c(cc1C2=O)CCC3 (stereo unspecified),5.05%,-16.9%,-17.2%,25.5%,44.4%,18.9%
Cc1ccc(S(=O)(=O)Oc2cccc(C)c2)cc1,1.1%,17.1%,23%,-69%,14.7%,33.7%
O=[N+]([O-])c1ccc(Cl)c2cccnc12,27.2%,-7.65%,-0.15%,7.3%,0.45%,50.4%
CCCCCCP(=O)(CCCCCC)C1CCCCC1,98.1% (active),99.5% (active),99.3% (active),97.6% (active),99% (active),99% (active)
CCOC(=O)c1[nH]c2ccc(O)c3c2c1CCC3=O,30.6%,-4.15%,-3.6%,13.1%,6.4%,16.5%
O=S(=O)(C/C=C/COc1ccccc1)c1ccc2ccccc2c1,3.05%,2.65%,23.8%,3.6%,-5.85%,-12.9%
